Compound activity (PubChem)
Only some compounds are listed: those with a hit (about 7.4% of all), similar ones and a draw of the others.
ELG1 genotoxic: qHTS screen for small molecules that induce genotoxicity in human embryonic kidney (HEK293T) cells expressing luciferase-tagged ELG1; HEK293T ELG1-luciferase reporter, luminescence, 16 h; Potency, µM (doses to about 46 µM), actives largely listed as activators; actives 1.3% (n = 330,000); AID 504466, 2011; also: nearly all actives have a fitted effect of over 60% in size
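Luminescence read-out: rising ELG1-luciferase signal, reflecting elevated ELG1 protein under genetic stress, flags genotoxic compounds. Cells were treated for 16 hr at 37 °C before ONE-Glo detection.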
FLuc counter: qHTS profiling assay for firefly luciferase inhibitor/activator using purifed enzyme and Km concentrations of substrates (counterscreen for miR-21 project); Luciferin 4-monooxygenase (Photinus pyralis), P08659; actives 6.9% (n = 360,000); purified FLuc, Km substrates, luminescence inhibition; Potency, µM (top dose mostly 57.5 µM), usual class: inhibitors; also: nearly all actives have a fitted effect of over 55% in size
Target sequence (P08659 whole entry, looked up): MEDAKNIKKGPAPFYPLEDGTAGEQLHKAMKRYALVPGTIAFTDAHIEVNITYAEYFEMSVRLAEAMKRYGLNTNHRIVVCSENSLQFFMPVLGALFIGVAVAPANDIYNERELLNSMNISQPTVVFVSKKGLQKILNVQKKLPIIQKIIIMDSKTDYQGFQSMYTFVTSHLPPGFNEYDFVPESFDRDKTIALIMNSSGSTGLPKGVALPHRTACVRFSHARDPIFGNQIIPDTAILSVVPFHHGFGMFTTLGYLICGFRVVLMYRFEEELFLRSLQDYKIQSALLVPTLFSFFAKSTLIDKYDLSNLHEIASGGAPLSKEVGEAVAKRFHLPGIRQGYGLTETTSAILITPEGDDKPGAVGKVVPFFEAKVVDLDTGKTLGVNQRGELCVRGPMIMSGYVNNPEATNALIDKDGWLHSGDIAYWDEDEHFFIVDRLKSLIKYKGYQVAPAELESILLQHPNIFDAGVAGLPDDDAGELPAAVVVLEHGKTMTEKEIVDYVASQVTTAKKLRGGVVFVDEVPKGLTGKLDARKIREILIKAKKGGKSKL
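Purified P. pyralis luciferase (10nM final) with 10uM D-luciferin and 10uM ATP (Km levels) in 50mM Tris acetate pH 7.5, 10mM Mg acetate, 0.01% Tween-20, 0.05% BSA; qHTS 6-point titration, ~60 µM downward; luminescence read.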
Rab9 promoter act: qHTS Assay for Rab9 Promoter Activators; Huh7 Rab9 promoter-luciferase reporter, luminescence, 24 h; Potency, µM (top dose mostly 9.22 µM), hits mostly activators; actives 2.8% (n = 320,000); AID 485297, 2010; also: nearly all actives have a fitted effect of over 60% in size
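Using Huh7 cells stably transfected with Rab9 promoter–luciferase, compounds were incubated 24 h at 37 °C, 5% CO2; luciferase luminescence was read 10 min after reagent addition.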
Luc counter: Counterscreen for Luciferase (Kinase-Glo TM) Inhibition. Luciferin 4-monooxygenase (Photuris pensylvanica), Q27757. Kinase-Glo luciferase, ATP luminescence, 8 min. Potency, µM (highest dose often 38.3 µM), usual class: inhibitors. actives 0.28% (n = 200,000); also: nearly all actives have a fitted effect of over 60% in size
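Inhibition of Kinase-Glo luciferase light generation was assessed at 10 uM ATP in pH 7.2 imidazole buffer, with luminescence measured after eight minutes at ambient temperature.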
NPC1 prom act: qHTS Assay for NPC1 Promoter Activators | Huh7 NPC1 promoter luciferase reporter, 24 h | Potency, µM (series often up to 9.22 µM), actives largely listed as activators | actives 2.4% (n = 320,000); also: nearly all actives have a fitted effect of over 60% in size
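Readout is luciferase luminescence, reflecting NPC1 promoter activation in stably transfected Huh7 cells after 24 h compound exposure at 37 °C in reduced-serum medium with 10% FBS.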
SMN2 splice enh: qHTS Assay for Enhancers of SMN2 Splice Variant Expression; HEK293 SMN2-luciferase splicing reporter, luminescence, 30-36 h; Potency, µM (doses to about 46.1 µM), hits mostly activators; actives 2.8% (n = 210,000); AID 1458, 2008; also: nearly all actives have a fitted effect of over 55% in size
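HEK293 cells carry an SMN2 […]–luciferase reporter in which exon 7 inclusion puts luciferase in frame. Cells were plated 10-12 h before compound addition, then incubated 30-36 h at 37C. ONE-Glo luminescence was read; sodium butyrate at 4.5 mM final served as control.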
Numbers stand for hits; 0 = inactive; ? = inconclusive; - = no result shown; [ ] = dose if it differs, or a comment. Calls follow the shape of the dose curve; as a rule, active = well fitted curve in the direction sought with a large enough effect; inconclusive = small, poorly fitted or top-dose-only effect, or another doubt; inactive = no such curve, though single readings can be large; an effect the other way counts as inactive or inconclusive.

SMILES | ELG1 genotoxic | FLuc counter | Rab9 promoter act | Luc counter | NPC1 prom act | SMN2 splice enh
CCN(CC)c1ccc2nc3ccccc3[n+](CC)c2c1 | 0 | 15µM | 0 | - | 0 | -
COc1ccc(-c2cc(C(=O)N3CCCc4ccccc43)no2)cc1OC | 0 | ? | 0 | 0 | 0 | 0
COc1ccc(CCNC(=O)CSc2nc3ccsc3c(=O)n2CC2CCC(C(=O)O)CC2)cc1OC (configuration not stated) | 0 | 0 | 0 | - | 0 | -
CC(=O)Nc1cc(-c2nn(C)c(=O)c3ccccc23)ccc1N1CCCCC1 | 0 | 0 | 0 | 0 | 0 | 0
Oc1ccc(Br)cc1-c1cc(-c2ccccc2Cl)[nH]n1 | 0 | ? | 0 | - | 0 | -
CC(C)(C)SCCNC(=O)COc1ccccc1 | 0 | 0 | 0 | 0 | 0 | 0
COc1ccc(NC(=O)CN(c2ccccc2F)S(=O)(=O)c2ccc(C)cc2)c(OC)c1 | 0 | 0 | 0 | - | 0 | -
CCCCOc1ccc(CSCCN=C(N)N)cc1 | 15µM | 21µM | 0 | 0 | 0 | -
CC(=O)N1CCc2cc(Br)cc(S(=O)(=O)CCC(=O)Nc3ccc(C)cc3Cl)c21 | - | 0 | - | - | - | 0
COc1ccccc1N1CCN(C(c2cccs2)C(C)NC(=O)c2cccs2)CC1 (configuration not stated) | 0 | 0 | 0 | 0 | 0 | 0
CC(C)c1cc(-c2nc(-c3ccc(Br)cc3)no2)n[nH]1 | - | 13.5µM | - | - | - | -
CCN(CC)c1ccc2nc3c(=O)n(C)c(=O)n(C)c3nc2c1 | - | 0 | - | - | - | 0
CCn1c(SCC(=O)Nc2ccccc2OC)nc2ccccc2c1=O | 0 | 0 | 0 | 0 | 0 | 0
CNc1ccc(-c2nc(-c3ccncc3)no2)cc1[N+](=O)[O-] | - | 0 | - | - | - | -
Nc1ccccc1SCC(=O)N1CCc2ccccc21 | ? | 17µM | ? | 0 | ? | 0
CCc1ccc(-c2ccc(SCc3ccccn3)nn2)cc1 | ? | 8.5µM | ? | 0 | 3.2µM | ?
CCn1cc(S(=O)(=O)Nc2ccc3c(c2)OCCO3)cn1 | ? | 17µM | 0 | 0 | 0 | -
CC12CCC(=O)N1C(C(=O)Nc1nc(-c3ccccc3Cl)cs1)CS2 (configuration not stated) | ? | ? | 0 | - | 0 | -
Cc1ccc(-c2nc3[nH]c(=O)cc(NC(=O)c4cccs4)n3n2)cc1 | 0 | 13.5µM | 0 | - | 0 | -
Cc1cccc(NC(=O)Nc2cccc(C)n2)n1 | 0 | 17µM | ? | 0 | 0 | 0
Cc1cc(C)nc(N2CCCC(C(=O)NC(C)C)C2)n1 (configuration not stated) | 0 | 0 | 0 | 0 | 0 | 0
CCCC(=O)Nc1ccc(-c2csc(-c3cccnc3)n2)cc1 | 0 | ? | ? | - | 0 | -
CC1(C)Cc2nc3sc4c(=O)n(Cc5ccccc5)cnc4c3cc2CS1 | 0 | 0 | 0 | 0 | 0 | 0
COc1ccc(NC(=O)c2coc3ccccc23)cc1OC | ? | 13µM | ? | 0 | ? | 0
Cc1cc2nnc(SCC(=O)Nc3cccc(S(=O)(=O)N4CCOCC4)c3)n2c2ccccc12 | 0 | 0 | 0 | - | 0 | -
SMILES | ELG1 genotoxic | FLuc counter | Rab9 promoter act | Luc counter | NPC1 prom act | SMN2 splice enh
CC(C)c1nc(NCCO)c2nnn(Cc3ccccc3)c2n1 | 0 | 0 | 0 | 0 | 0 | -
Cc1c(CC(=O)NCc2ccccc2Cl)c(=O)oc2cc(O)ccc12 | - | 21µM | - | - | - | 0
O=C(Nc1ccc(F)c(Cl)c1)c1nsc(Cl)c1Cl | 20.6µM | 2.39µM | 2.82µM | - | 2.24µM | -
C/C(=N\NC(=S)NCc1ccccc1)c1ccc(C#N)cc1 | 0 | 0 | 0 | 0 | 0 | 0
CC1(C)C(=O)C2C[C@]3(O)C4=CC(=O)OC(c5ccoc5)[C@]4(C)CCC3[C@](C)(C2=O)C1CC(=O)O (some centres not stated) | - | - | - | 0 | - | 0
COc1ccc(OC)c(CCNC(=O)c2c(C)nn(-c3ccc(F)cc3)c2-n2cccc2)c1 | - | 0 | - | - | - | -
COc1cccc(C(=O)O/N=C(\C)c2cnccn2)c1 | 0 | 5.36µM | 0 | 0 | 0 | -
COc1ccc(CCCc2nnc(SCC(=O)Nc3ccc(C)cc3)o2)cc1C | - | 0 | - | - | - | -
COc1ccc(N=Cc2oc3ccc4ccccc4c3c2O)cc1 | 0 | ? | 3.2µM | 0 | ? | 13µM
O=C(O)c1cccc(CSc2ncccn2)c1 | 0 | 0 | 0 | 0 | 0 | -
COc1ccc(-c2noc(-c3ccc(NC4CCCC4)c([N+](=O)[O-])c3)n2)cc1OC | - | 13.5µM | - | - | - | -
Cc1cc(C(=O)COC(=O)c2n[nH]c3ccccc23)c(C)n1CC1CCCO1 (configuration not stated) | ? | ? | 0.32µM | ? | 0.35µM | 0
COc1cc(N/N=C/c2ccc(N(C)C)cc2)ncn1 | 1.16µM | 0.849µM | ? | ? | 1.26µM | 2.24µM
CCc1ccc(NC(=O)C2CCC(CNS(=O)(=O)c3cccs3)CC2)cc1 (configuration not stated) | - | 0 | - | - | - | 0
O=C(Cn1nnc(-c2ccccc2)n1)N1CCCCC1 | ? | 0 | ? | - | 0 | -
COc1ccc(-c2nc(C#N)c(NCC3CCCO3)o2)cc1 (configuration not stated) | 0 | 13.5µM | 0 | 0 | 0 | ?
